# Measurements from the OligoGym collection.
# Target: TELO2
# Assay: pooled miR-30 sensor sort-seq; sequence = guide strand
# Conditions: shRNA
# Also: reference of the scale not given here.
row,Sequence,sensor-assay potency score (higher = more potent)
1,TTCATCAGCCGGAAGCTGGGGC,0.0431
2,ATCATCGCTGTCCAGGTCCGAG,-1.37
3,TTCTTGTTCTTCACCACCAGGT,-0.407

# Target: TFAP4
# Assay: as above
# Conditions: shRNA
row,Sequence,sensor-assay potency score (higher = more potent)
1,TTCTCTCCGTCTGTGTGGGGGA,-0.652
2,TTCCCGCTCCAGCTTCTCCTGG,-1.47
3,TCGTCCTCCCAGATGTCCGGGG,-0.989
4,TACATGTGGGCCTCCAGCGAGC,-1.01
5,TTGAGGGACTGGAATCCCGCGT,-0.113
6,TTGGCAAGGCTACAGAGCCCTC,-1.54
7,ATCACCTTGAGCTTTTCCGGGT,-0.563
8,TTCACGATGACAGCTCGCCGCT,-1.34
9,TGCTGAGCTTCTCTCCGTCTGT,-0.432
10,AATCACCTTGAGCTTTTCCGGG,-1.02
11,TTGCTGTTGGCGATCTCCCGCC,-0.484
12,TTCGTCCTTGTCCTCTGCCCGC,-1.28
